# Shown are actives, neighbours in structure and some others; about 2.4% of the full set was active somewhere.
# ABHD5 PLIN5 PPI – inhibitors of human ABHD5-perilipin-5 interaction; inhibition, % at 4 µM; Split G. princeps luciferase complementation, luminescence, 4 h; AID 602281; 360,000 compounds, 0.78% hits; Q00G26+Q8WTS1;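 active = inhibition above the mean inhibition across every tested compound plus 3 SD, cut at about 22% in these data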;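 note: 0% = DMSO only wells and the 100% control is not disclosed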
# Target sequence (Q00G26 whole entry, looked up): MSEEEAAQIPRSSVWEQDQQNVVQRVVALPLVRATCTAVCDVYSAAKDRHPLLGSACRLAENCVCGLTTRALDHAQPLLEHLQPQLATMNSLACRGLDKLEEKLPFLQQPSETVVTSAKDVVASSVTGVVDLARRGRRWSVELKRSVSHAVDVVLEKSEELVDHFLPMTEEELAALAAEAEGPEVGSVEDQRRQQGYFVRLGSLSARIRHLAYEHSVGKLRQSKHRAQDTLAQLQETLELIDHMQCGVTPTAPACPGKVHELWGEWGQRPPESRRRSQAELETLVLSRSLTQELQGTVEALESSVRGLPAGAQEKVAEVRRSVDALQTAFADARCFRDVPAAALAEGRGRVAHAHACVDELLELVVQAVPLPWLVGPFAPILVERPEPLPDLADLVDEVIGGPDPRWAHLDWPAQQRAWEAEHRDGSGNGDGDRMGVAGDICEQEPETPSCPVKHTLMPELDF
# Target sequence (Q8WTS1 whole entry, looked up): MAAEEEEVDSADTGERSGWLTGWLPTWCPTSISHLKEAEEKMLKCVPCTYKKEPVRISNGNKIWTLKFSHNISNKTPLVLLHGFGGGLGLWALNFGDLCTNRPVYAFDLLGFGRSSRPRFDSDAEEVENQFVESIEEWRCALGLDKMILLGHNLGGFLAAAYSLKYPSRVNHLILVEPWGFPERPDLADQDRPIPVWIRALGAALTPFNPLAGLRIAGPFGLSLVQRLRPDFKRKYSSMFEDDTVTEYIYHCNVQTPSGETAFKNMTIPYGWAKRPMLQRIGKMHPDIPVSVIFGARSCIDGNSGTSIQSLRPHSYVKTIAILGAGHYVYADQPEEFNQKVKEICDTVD
# NOD2-RIPK2 inh – blocks binding of human NOD2 to RIPK2. O43353. CHO BLA complementation NOD2-RIPK2, CCF4 ratio. inhibition, % at 4.98 µM. 360,000 compounds, 0.38% hits. AID 624267; in the data active = inhibition above about 21%;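 note: 0% = vehicle only and 100% = reference blocker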
# TLR4 MyD88 comp – blocks binding of human TLR4 to MyD88. AID 861. inhibition, % at 8.4 µM. O00206+Q99836. HeLa CL3-4 TLR4/MyD88 BLA complementation, FRET ratio. 200,000 compounds, 0.18% hits; in the data active = inhibition above about 25%;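 note: 0% = vehicle and 100% = reference inhibitor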
# m5-HT2A agonist – mouse HTR2A agonism via beta-arrestin recruitment; activation, % at 7.6 µM; 360,000 compounds, 0.66% hits; CHO-K1 mHTR2A beta-arrestin complementation, luminescence; percent of 30 µM serotonin response; P35363;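 active = activation above a run cutoff, the mean activation of all tested compounds plus 3 SD, cut at about 14% in these data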;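 note: 0% = plate median of compound wells and 100% = 30 µM serotonin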
# CRFR2-BP antag – blocks CRF-induced signaling of the CRF-BP/CRF-R2 complex | HEK293 CRF-R2/CRF-BP, CRF-induced calcium fluorescence | inhibition, % at 11.8 µM | 350,000 compounds, 0.59% hits;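 active = inhibition of the ligand-induced calcium signal above about 50% at the single tested concentration, limit read from the data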
# TLR9-MyD88 block – inhibitors of human TLR9-MyD88 binding; 340,000 compounds, 0.21% hits; Q9NR96+Q99836; CHO BLA complementation TLR9-MyD88, CCF4 FRET ratio; AID 504734; inhibition, % at 4.98 µM;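 active = inhibition above the mean over all tested compounds plus 3 SD, cut at about 21% in these data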;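 note: 0% = DMSO only wells and 100% = clavulanate BLA inhibitor control wells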
# * marks the source's active call; other numbers are inactive results; . = not tested or not shown.
SMILES,ABHD5 PLIN5 PPI,NOD2-RIPK2 inh,TLR4 MyD88 comp,m5-HT2A agonist,CRFR2-BP antag,TLR9-MyD88 block
CC(C)C[C@H]1CNC(=S)N1C[C@H]1CCCN1C[C@H](Cc1ccccc1)N1C[C@H](Cc2ccc(O)cc2)N(CCc2ccccc2)C1=S,9.9,-4.3,.,0.0,.,.
CSc1nc(C)c(C(=O)C[n+]2ccccc2C)cc1C#N,2.7,2.8,.,1.2,72.5*,-4.2
COCCn1cnc2c(c1=O)c1nc3ccccc3nc1n2/N=C/c1cccc(OC)c1,2.6,-11.0,.,8.5,56.9*,0.9
Cc1oc(-c2ccc(F)cc2)cc1-c1nn2c(-c3ccoc3C)nnc2s1,29.5*,-3.0,.,0.5,-9.0,-4.1
COc1cccc(C2C=C(c3cccs3)Nc3ncnn32)c1OC (stereo not drawn),-4.2,48.4*,2.8,6.4,-16.1,44.6*
O=C(CSc1nnc(C2COc3ccccc3O2)o1)NC1CCCCC1 (stereo not drawn),-4.4,-3.9,-3.8,1.1,54.2*,-4.5
Cc1cccc(C)c1NC(=O)C(c1ccccc1OC(F)(F)F)N1CCC(c2ccccc2)CC1 (stereo not drawn),-5.4,-16.7,.,-3.7,.,.
CCCc1c(C)nn(C(=O)/C(C#N)=N/Nc2ccccc2[N+](=O)[O-])c1C,0.2,-12.1,-11.9,-3.5,-2.3,7.2
CC(=O)c1ccc(OCc2cn(CC(=O)c3ccc(O)cc3)nn2)c(C)c1,6.0,2.5,.,1.5,9.4,10.1
Cc1cc([N+](=O)[O-])ccc1NCc1ccccc1[N+](=O)[O-],-0.7,-5.1,12.9,-1.3,91.1*,-2.9
Cc1ccc(CCNC(=O)C2CCCN(S(=O)(=O)N3CC(C)CC(C)C3)C2)cc1 (stereo not drawn),-3.9,-9.2,.,4.2,85.0*,-1.1
CC(NC(=O)/C=C/c1ccco1)c1nc2ccccc2n1Cc1c(Cl)cccc1Cl (stereo not drawn),10.7,8.3,0.8,1.8,49.1,-3.9
CSCSC1=C(C#N)C(c2ccccc2Cl)C(C(C)=O)=C(C)N1 (stereo not drawn),1.9,0.3,-0.4,5.7,55.1*,4.3
O=C(Nc1cccc2ccccc12)c1csc([C@@H]2O[C@H](CO)[C@H](O)[C@H](O)[C@H]2O)n1,-0.5,-2.8,.,-0.7,.,.
CS(=O)(=O)C1=NSC2=NC(=O)/C(=C\c3cccn3-c3ccc(Cl)cc3)C(=N)N21,5.0,5.6,-17.0,8.9,57.3*,-3.1
CSCCC(C(=O)Nc1c(C)cccc1C)n1c(-c2ccc(C(F)(F)F)cc2)nc2ccccc21 (stereo not drawn),-10.5,7.0,.,9.2,.,.
CCC[C@@H](CN1CCC[C@H]1CN1C(N)=NC[C@H]1CC(C)C)N1C[C@@H](Cc2ccccc2)N(CCc2ccc(Cl)c(Cl)c2)C1=N,22.9*,-5.2,.,-1.9,47.1,-0.4
O=C(CCn1nc(-c2ccccc2)ccc1=O)N1CCOCC1,-4.2,-0.1,-3.2,-1.2,120.2*,-9.8
CC(=O)C1=C(C)NC(SCC(=O)c2cc(Cl)ccc2Cl)=C(C#N)C1c1ccco1 (stereo not drawn),22.2*,21.3*,-1.4,3.0,-53.6,0.7
OC[C@@H]1CN(Cc2ccc(-c3ccccc3)cc2)C[C@H](n2cnc3c(NCc4ccc(F)cc4)ncnc32)O1,-5.8,0.5,.,10.7,.,.
COc1ccc2c(COC(=O)CNS(=O)(=O)c3ccccc3)cc(=O)oc2c1,-4.1,0.3,.,5.9,0.9,-0.5
COc1ccc(-c2nc(CS(=O)CC(=O)NCCC3=CCCCC3)c(C)o2)cc1 (stereo not drawn),4.5,9.5,4.4,39.6*,-37.6,-2.5
COC1=CC(=O)OC(c2cccc(C(F)(F)F)c2)C1 (stereo not drawn),11.0,-13.5,.,-0.4,.,.
c1ccc(-c2cc3nccc(-c4ccccn4)n3n2)cc1,0.8,-2.9,-2.5,-2.2,59.6*,1.1
COC(=O)C1CC(Cl)CN1c1ncc(C(F)(F)F)cc1Cl (stereo not drawn),-8.9,-3.8,6.2,-1.1,52.4*,0.0
CC(C)C[C@H]1CNC(=S)N1C[C@H]1CCCN1C[C@H](Cc1ccc(O)cc1)N1C[C@H](CC(C)C)N(CCc2ccccc2)C1=S,22.8*,-7.0,.,-9.1,.,.
CC1(C(=O)NCc2ccco2)Cc2c(-c3ccccc3)ccnc2O1 (stereo not drawn),-0.2,10.1,.,0.4,.,.
CCCNC(=O)C1(C)CCCN(Cc2csc(-c3ccccc3)n2)C1 (stereo not drawn),-12.2,-6.5,.,-4.5,.,.
C[C@@H]1CN([C@H](C)CO)S(=O)(=O)c2ccc(C3=CCCCC3)cc2O[C@H]1CN(C)C(=O)Cc1cccnc1,-9.4,-3.3,.,0.9,5.6,7.3
